# In PubChem BioAssay AID1851 (National Center for Advancing Translational Sciences (NCATS), 2009):
# Among all 16,000 compounds or so, about 5,700 (36%) were called active. Another 24% or so got no clear call; they are omitted. Some of the results follow. Unmarked numbers belong to inactive results. The call rests on the fitted dose curve; in most records, active means well fitted curve in the direction sought with a large enough effect; inconclusive means small, poorly fitted or top-dose-only effect, or effect the other way; inactive means no such curve, though single readings can be large or run the other way.
# Molecular target: Cytochrome P450 1A2 (Homo sapiens) (UniProt P05177)
# Assay: Cytochrome panel assay with activity outcomes
# Conditions: recombinant CYP, pro-luciferin dealkylation, luminescence, p450-cyp1a2; series mostly up to 57.1 µM
# On the % scale 0 is the no-effect control and ±100 the full control effect.
# Chain of Cytochrome P450 1A2 (Homo sapiens) (P05177 whole entry, looked up): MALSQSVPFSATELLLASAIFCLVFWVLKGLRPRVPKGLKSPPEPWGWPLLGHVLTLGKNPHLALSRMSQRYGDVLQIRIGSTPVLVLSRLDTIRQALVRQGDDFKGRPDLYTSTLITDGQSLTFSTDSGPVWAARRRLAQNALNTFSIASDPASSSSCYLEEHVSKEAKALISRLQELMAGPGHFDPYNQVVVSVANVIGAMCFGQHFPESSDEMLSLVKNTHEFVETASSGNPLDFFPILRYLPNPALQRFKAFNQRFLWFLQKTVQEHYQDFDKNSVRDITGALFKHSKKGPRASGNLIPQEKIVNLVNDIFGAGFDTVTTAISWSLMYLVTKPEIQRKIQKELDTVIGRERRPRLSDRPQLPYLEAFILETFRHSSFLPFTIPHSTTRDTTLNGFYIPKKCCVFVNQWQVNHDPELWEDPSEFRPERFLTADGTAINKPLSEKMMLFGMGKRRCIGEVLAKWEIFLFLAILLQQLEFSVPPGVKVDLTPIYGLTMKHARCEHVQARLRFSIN
SMILES,AC50,"activity, negative = inhibition"
CC(C)COc1ccc(C(=O)Nc2scc(-c3ccc(Cl)cc3Cl)c2C(N)=O)cc1,inactive,–
COc1[nH]c2ccc(F)cc2c1C(=O)OCC1CCN(CCNS(C)(=O)=O)CC1,inactive,–
Clc1ccccc1-c1ccc2ncnc(NCCN3CCOCC3)c2c1,5010 nM (active),–
COc1ccc(S(=O)(=O)N(CC(=O)NCC2CCCO2)c2ccc(F)cc2)cc1OC (stereo unspecified),inactive,–
Nc1ncnc2c1ncn2[C@H]1O[C@@H](CO)[C@@H](O)[C@H]1N,–,-8.67% [at 11.4 µM]
COc1ccc(C(=O)NNC(=S)NC(=O)c2ccco2)cc1,inactive,–
COc1ccc(CNc2nc(-c3c(C)noc3C)nc3ccccc23)c(OC)c1,794 nM (active),–
COc1cc(CNC2CCCC2)cc(Cl)c1OCc1ccccc1Cl,708 nM (active),–
CCCCc1nc(SCC(=O)Nc2ncccn2)n[nH]1,inactive,–
CCn1nc(C(=O)Nc2ccccc2C)c(Cl)c1Cl,1260 nM (active),–
COC(=O)C(NNc1ccccc1)(NC(=O)c1ccccc1F)C(F)(F)F (stereo unspecified),inactive,–
CCS(=O)(=O)N1CCC(C(=O)NCc2ccco2)CC1,inactive,–
Cc1ccc(S(=O)(=O)Nc2nc3ccccc3nc2N2CCc3ccccc3C2)cc1,22400 nM (active),–
O=C(N/N=C/c1ccc(O)cc1)c1csc2ccccc12,11200 nM (active),–
N#Cc1c(-c2ccccc2)no[n+]1[O-],398 nM (active),–
CS(=O)(=O)c1nc(-c2ccccc2)cc(-c2ccccc2)c1C#N,891 nM (active),–
Cc1ccc(OCC(=O)NNC(=O)C2CCN(c3ncccn3)CC2)cc1,inactive,–
COc1ncc2nc(C)c(=O)n(CCc3ccccc3)c2n1,2000 nM (active),–
CC(C)c1ccc2c(c1)C(c1ccc(N3CCOCC3)cc1)=NNC(c1cccs1)=N2,3160 nM (active),–

SMILES,AC50,"activity, negative = inhibition"
CCC(c1nnnn1CCOC)N1CCN(C(=O)c2ccco2)CC1 (stereo unspecified),inactive,–
CN(C)Cc1ccccc1-c1cncnc1NCc1cccs1,25100 nM (active),–
O=C(c1sc2ccccc2c1Cl)N(Cc1ccccc1)C1CCS(=O)(=O)C1 (stereo unspecified),inactive,–
Cc1cc(=O)oc(C)c1C(=O)N1CCCCC1,inactive,–
Oc1ccc(OCc2ccccc2)cc1,1580 nM (active),–
Cc1cc(OCCNCCO)cc(C)c1Cl,2000 nM (active),–
CCn1c2ccccc2c2nnc(NCCCO)nc21,1580 nM (active),–
CN(Cc1ccco1)c1nc(-c2cccc(C#N)c2)nc2ccccc12,100 nM (active),–
CCCC12CN3CC(CCC)(CN(C1)C3C(O)C(O)C(O)CO)C2=O (stereo unspecified),inactive,–
C(=C1/CCCC2=C1Nc1ncnn1C2c1ccccc1)/c1ccccc1 (stereo unspecified),10000 nM (active),–
Cc1cccc(-c2nnc(SCc3ccccc3)o2)c1,14100 nM (active),–
CCN(C(=O)CSc1nc2cc(C(=O)OC)ccc2c(=O)n1Cc1ccco1)c1cccc(C)c1,2510 nM (active),–
Oc1ccccc1C(Sc1nc2ccccc2s1)Sc1nc2ccccc2s1,1260 nM (active),–
CCCCC(=O)Nc1ccc(C)c(O)c1,3550 nM (active),–
Cc1ccc(N2CCN(CCC(=O)O)CC2)cc1,–,-8.97% [at 11.4 µM]
CC(=O)NCCNc1ncnc2ccc(-c3ccccc3C(F)(F)F)cc12,10000 nM (active),–
OCCNCCCOc1cccc(Cl)c1Cl,200 nM (active),–
N#Cc1cccc(-c2nc3cnc(N4CCNCC4)nc3n(C3CC3)c2=O)c1,5010 nM (active),–
Cn1cccc1C(=O)N1CCC2(CC1)CN(c1ccccn1)C2,inactive,–

SMILES,AC50,"activity, negative = inhibition"
COc1ccc(N(CC(=O)N/N=C/c2cccs2)S(=O)(=O)c2ccc(OC)c(OC)c2)cc1,inactive,–
CO[C@H]1C[C@@H](O[C@@H]2[C@H](C)[C@H](O[C@@H]3O[C@@H](C)C[C@@H](N(C)C)[C@@H]3O)[C@H](C)C[C@]3(CO3)C(=O)[C@H](C)[C@H](O)[C@H](C)[C@H](C)OC(=O)[C@@H]2C)O[C@@H](C)[C@H]1O,–,1.17% [at 25.6 µM]
c1ccc(NCCSc2nc3ccccc3s2)cc1,501 nM (active),–
CCOC(=O)c1cnc(-c2ccccc2)nc1Oc1cccc(Cl)c1,2510 nM (active),–
COc1ccc(CSC2=C(C#N)C(=O)NC3(CCCCC3)S2)cc1,–,-5.77% [at 2.29 µM]
Cc1ccccc1-c1cncnc1NCc1cccs1,3160 nM (active),–
CCC(C)NC(=O)C1c2cc(OC)c(OC)cc2C(=O)N(C)C1c1cccs1 (stereo unspecified),inactive,–
CC(=O)Nc1ccc(S(=O)(=O)NCC2CCC(C(=O)NCCC(C)C)CC2)cc1 (stereo unspecified),inactive,–
CCOC(=O)[C@]1(CC(=O)O)CCCC1=O,–,-12.7% [at 11.4 µM]
COc1nnc(OC)c2ccccc12,2510 nM (active),–
O=C(O)CC(c1ccccc1)n1cnnn1 (stereo unspecified),inactive,–
CCCCNC(=S)NNC(=O)c1sccc1C,14100 nM (active),–
NC(N)=NC[C@@H]1COC2(CCCCC2)O1,–,-4.71% [at 25.6 µM]
Cc1noc(C)c1C(=O)N1CCC2(CCN(Cc3ccncc3)CC2)CC1,inactive,–
COc1cccc(-c2nc(N(C)C)c3ccccc3n2)c1,251 nM (active),–
CN(C)C(=O)c1ccc(-c2nc(NCc3cccs3)c3ccccc3n2)cc1,12600 nM (active),–
O=C(O)C1=CCNCC1,inactive,–
O=C(O)c1cc(N=Cc2ccccc2O)cc(C(=O)O)c1,–,-12.6% [at 11.4 µM]
